Assay results: the supplement of paper PMC10849652
About 7,900 targets were measured; listed, in parts, are those with a hit and a random draw of the rest. About 0.6% of all pairs of compound and target were hits.

Assays:
Assay in all cases: log2 fold change, soluble protein after heating vs DMSO (PISA); higher = thermal stabilisation; K562 cells, 10 uM, 30 min; active = over 0.2 and 3.5 SD of the protein, either way, in both replicates (recomputed)
[1] = compound: CC[C@@H]1C(=O)N(C)c2cnc(Nc3ccc(C(=O)NC4CCN(C)CC4)cc3OC)nc2N1C1CCCC1
In short: (§1)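 Thermal stability values are relative to control samples and come from duplicates. They are expressed as log2 fold changes. For measurement, K562 cells (2×10^6 cells/mL) received 10 μM compound for 30 min, and aliquots were heated for 3 min over 48°C-58°C, pooled, and extracted at 4°C in PBS with 0.5% NP-40. Soluble protein, the supernatant after 21,000xg for 90 min, was quantified by TMTpro 16plex LC-MS/MS with equalised channel sums.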

[2] = compound: CC[C@@H]1C(=O)N(C)c2cnc(Nc3ccc(C(=O)N[C@H]4CC[C@H](N5CCN(CC6CC6)CC5)CC4)cc3OC)nc2N1C(C)C [volasertib]
In short: as §1

[3] = compound: CC[C@H](C)N1C=C(C2=C(C=C(C=C21)C3=CN=C(C=C3)N4CCNCC4)C(=O)NCC5=C(C=C(NC5=O)C)C)C
In short: as §1

[4] = compound: CC[C@H](C)[C@@H](C(=O)N[C@@H]([C@@H](C)O)C(=O)N[C@@H](CC(C)C)C(=O)[C@]1(CO1)C)NC(=O)[C@H]([C@@H](C)CC)N(C)C(=O)C [epoxomicin]
In short: as §1

[5] = compound: CCn1c(C(=O)N(C2CC2)C2CC2)cc2c3c(ncn3C)c(Nc3cc(C)n(C)n3)nc21
In short: as §1

[6] = compound: CCn1cc(-c2ccnc3[nH]c(-c4cccc(CN(C)C)c4)cc23)c(-c2ccc(NC(=O)N(C)C)cc2)n1
In short: as §1

[7] = compound: CN(C)CC(=O)Nc1ccc2[nH]c(=O)c3ccccc3c2c1
In short: as §1

[8] = compound: CN(CCOC1=CC=C(C=C1)C[C@H]2C(=O)NC(=O)S2)C3=CC=CC=N3 (racemic) [rosiglitazone]
In short: as §1

[9] = compound: CN1C2=C(C3=C1C(=O)N(N=C3)CC4=CC(=CC=C4)N)SC(=C2)S(=O)C
In short: as §1

[10] = compound: CN1CCC(CNc2ccc3ncc(-c4cccc(OC(F)(F)F)c4)n3n2)CC1
In short: as §1

[11] = compound: CN1CCN(CCOc2cc(OC3CCOCC3)c3c(Nc4c(Cl)ccc5c4OCO5)ncnc3c2)CC1 [saracatinib]
In short: as §1

[12] = compound: CN1CCN(c2nc(C3=C(c4c[nH]c5ccccc45)C(=O)NC3=O)c3ccccc3n2)CC1 [sotrastaurin]
In short: as §1

[13] = compound: CN1CC[C@H](c2c(O)cc(O)c3c(=O)cc(-c4ccccc4Cl)oc23)[C@H](O)C1 [alvocidib]
In short: as §1

[14] = compound: CN1CCc2c(c3ccccc3n2Cc2ccc(C(=O)NO)cc2)C1 [Tubastatin A]
In short: as §1

[15] = compound: CNC(=O)C1=CC=CC=C1NC2=NC(=NC=C2Cl)NC3=C(C=C(C=C3)N4CCOCC4)OC
In short: as §1

[16] = compound: CNC(=O)c1ccc(Nc2ncc(C(F)(F)F)c(NCc3nccnc3N(C)S(C)(=O)=O)n2)cc1 [defactinib]
In short: as §1

[17] = compound: CNCc1ccc(-c2[nH]c3cc(F)cc4c3c2CCNC4=O)cc1 [rucaparib]
In short: as §1

[18] = compound: CNc1nc(-c2ccc3c(N)n[nH]c3c2)cc(N2C[C@@H](C(=O)NC3CCCCC3)CC[C@H]2C)n1
In short: as §1

[19] = compound: COC(=O)N[C@@H](C)CNc1nccc(-c2cn(C(C)C)nc2-c2cc(Cl)cc(NS(C)(=O)=O)c2F)n1 [encorafenib]
In short: as §1

[20] = compound: COC(=O)[C@H](CCSC)NC(=O)C1=C(C=C(C=C1)NC[C@H](CS)N)C2=CC=CC=C2
In short: as §1

Measured: log2 fold change

CKS1B (UniProt P61024)
UniProt P61024, sequence (P61024 whole entry, looked up): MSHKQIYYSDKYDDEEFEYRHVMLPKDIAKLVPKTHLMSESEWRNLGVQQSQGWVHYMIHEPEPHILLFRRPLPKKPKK
inactive: [1] -0.028 | [2] 0.068 | [3] 0.094 | [4] 0.014 | [5] 0.025 | [6] 0.041 | [7] -0.024 | [8] -0.002 | [9] 0.022 | [10] -0.006 | [11] 0.06 | [12] 0.059 | [13] -0.067 | [14] -0.045 | [15] -0.01 | [16] -0.054 | [17] -0.047 | [18] -0.057 | [19] 0.01 | [20] -0.1

CSNK2A2 (UniProt P19784)
UniProt P19784, sequence (P19784 whole entry, looked up): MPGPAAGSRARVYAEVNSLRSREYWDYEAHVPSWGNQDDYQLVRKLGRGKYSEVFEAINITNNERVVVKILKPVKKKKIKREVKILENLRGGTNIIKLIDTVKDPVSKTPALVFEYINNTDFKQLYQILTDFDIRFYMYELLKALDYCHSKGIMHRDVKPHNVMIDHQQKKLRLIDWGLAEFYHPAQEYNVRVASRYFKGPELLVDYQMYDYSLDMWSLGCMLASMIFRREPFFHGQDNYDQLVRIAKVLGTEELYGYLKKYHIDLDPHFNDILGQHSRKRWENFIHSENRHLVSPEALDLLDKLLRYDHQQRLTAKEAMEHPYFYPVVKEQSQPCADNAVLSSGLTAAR
active: [10] -0.244
inactive: [1] -0.053 | [2] -0.122 | [3] 0.028 | [4] 0.029 | [5] 0.01 | [6] -0.043 | [7] -0.006 | [8] 0.066 | [9] -0.038 | [11] 0.029 | [12] 0.024 | [13] -0.041 | [14] -0.042 | [15] 0.214 | [16] -0.067 | [17] -0.123 | [18] -0.017 | [19] -0.039 | [20] -0.052

CHKA (UniProt P35790)
UniProt P35790, sequence (P35790 whole entry, looked up): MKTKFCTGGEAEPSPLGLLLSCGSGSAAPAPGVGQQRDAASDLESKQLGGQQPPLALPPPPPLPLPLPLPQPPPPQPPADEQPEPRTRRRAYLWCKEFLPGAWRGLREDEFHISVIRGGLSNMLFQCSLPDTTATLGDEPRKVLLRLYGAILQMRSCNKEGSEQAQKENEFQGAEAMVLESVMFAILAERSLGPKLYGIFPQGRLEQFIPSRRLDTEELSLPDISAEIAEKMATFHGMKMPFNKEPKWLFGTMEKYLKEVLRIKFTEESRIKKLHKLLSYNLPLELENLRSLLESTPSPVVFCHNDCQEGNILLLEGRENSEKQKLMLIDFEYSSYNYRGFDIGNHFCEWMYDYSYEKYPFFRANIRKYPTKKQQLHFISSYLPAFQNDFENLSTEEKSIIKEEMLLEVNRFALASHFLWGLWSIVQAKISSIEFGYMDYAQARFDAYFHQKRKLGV
inactive: [1] 0.22 | [2] 0.161 | [3] -0.077 | [4] 0.127 | [5] -0.001 | [6] 0.203 | [7] 0.043 | [8] 0.044 | [9] -0.082 | [10] 0.187 | [11] 0.028 | [12] 0.107 | [13] 0.064 | [14] 0.148 | [15] -0.033 | [16] 0.006 | [17] 0.046 | [18] -0.027 | [19] -0.107 | [20] 0.056

CBX5 (UniProt P45973)
UniProt P45973, sequence (P45973 whole entry, looked up): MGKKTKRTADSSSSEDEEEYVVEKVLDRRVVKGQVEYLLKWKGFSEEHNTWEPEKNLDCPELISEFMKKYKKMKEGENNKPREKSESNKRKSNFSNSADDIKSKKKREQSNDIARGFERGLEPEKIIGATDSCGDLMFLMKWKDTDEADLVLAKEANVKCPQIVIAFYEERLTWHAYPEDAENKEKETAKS
inactive: [1] -0.033 | [2] -0.128 | [3] 0.048 | [4] -0.022 | [5] -0.034 | [6] -0.057 | [7] -0.034 | [8] -0.012 | [9] -0.121 | [10] -0.003 | [11] -0.04 | [12] -0.001 | [13] -0.115 | [14] 0.078 | [15] -0.026 | [16] -0.205 | [17] -0.022 | [18] 0.043 | [19] 0.009 | [20] -0.012

CDK5 (UniProt Q00535)
UniProt Q00535, sequence (Q00535 whole entry, looked up): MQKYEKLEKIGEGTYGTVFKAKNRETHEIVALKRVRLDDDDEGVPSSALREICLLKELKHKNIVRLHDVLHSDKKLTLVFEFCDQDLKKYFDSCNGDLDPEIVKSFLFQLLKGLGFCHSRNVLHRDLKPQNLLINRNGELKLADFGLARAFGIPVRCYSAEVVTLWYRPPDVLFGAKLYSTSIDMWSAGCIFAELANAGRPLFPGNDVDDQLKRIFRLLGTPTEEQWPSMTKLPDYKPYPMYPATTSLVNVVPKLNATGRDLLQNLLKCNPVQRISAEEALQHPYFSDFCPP
active: [2] -0.259
inactive: [1] -0.087 | [3] 0.095 | [4] 0 | [5] 0.004 | [6] -0.039 | [7] 0.002 | [8] 0.041 | [9] -0.014 | [10] 0.025 | [11] -0.008 | [12] 0.094 | [13] 0.142 | [14] -0.013 | [15] 0.029 | [16] 0.143 | [17] 0.05 | [18] 0.006 | [19] 0.049 | [20] -0.042

CNDP2 (UniProt Q96KP4)
UniProt Q96KP4, sequence (Q96KP4 whole entry, looked up): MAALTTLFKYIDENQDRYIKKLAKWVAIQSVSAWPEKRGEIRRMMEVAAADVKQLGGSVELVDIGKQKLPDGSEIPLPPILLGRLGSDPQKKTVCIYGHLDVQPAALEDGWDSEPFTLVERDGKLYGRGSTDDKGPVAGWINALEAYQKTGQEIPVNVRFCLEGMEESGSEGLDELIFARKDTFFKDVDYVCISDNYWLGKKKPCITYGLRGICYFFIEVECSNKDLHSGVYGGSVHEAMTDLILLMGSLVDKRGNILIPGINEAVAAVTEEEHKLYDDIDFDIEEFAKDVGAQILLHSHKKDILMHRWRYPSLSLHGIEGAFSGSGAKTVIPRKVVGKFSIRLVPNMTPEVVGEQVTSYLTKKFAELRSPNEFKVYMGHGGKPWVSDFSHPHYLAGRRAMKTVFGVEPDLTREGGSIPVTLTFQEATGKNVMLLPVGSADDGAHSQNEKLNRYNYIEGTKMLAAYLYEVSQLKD
inactive: [1] -0.037 | [2] 0.014 | [3] -0.003 | [4] -0.012 | [5] 0.014 | [6] -0.1 | [7] -0.002 | [8] 0.016 | [9] -0.103 | [10] -0.149 | [11] -0.016 | [12] -0.003 | [13] -0.062 | [15] -0.014 | [16] -0.006 | [17] -0.041 | [18] 0.028 | [19] 0.001 | [20] 0.124
active: [14] -0.226

CD63 (UniProt P08962)
inactive: [1] -0.013 | [2] 0.048 | [3] -0.013 | [4] -0.019 | [5] 0.017 | [6] 0.06 | [7] 0.01 | [8] 0.04 | [9] 0.012 | [10] 0.018 | [11] 0.021 | [12] 0.017 | [13] 0.01 | [14] -0.005 | [15] 0 | [16] -0.006 | [17] -0.018 | [18] -0.01 | [19] 0.049 | [20] 0.015

CRLS1 (UniProt Q9UJA2)
inactive: [1] 0.029 | [2] 0.026 | [3] 0.001 | [5] -0.024 | [6] 0.052 | [7] -0.024 | [9] -0.006 | [10] 0.09 | [11] 0.144 | [12] -0.282 | [13] 0.02 | [14] -0.079 | [15] 0.043 | [16] -0.088 | [17] -0.088 | [18] -0.052 | [19] 0.004 | [20] 0.067

COPS3 isoform 2 (UniProt Q9UNS2)
UniProt Q9UNS2, sequence (Q9UNS2 whole entry, looked up): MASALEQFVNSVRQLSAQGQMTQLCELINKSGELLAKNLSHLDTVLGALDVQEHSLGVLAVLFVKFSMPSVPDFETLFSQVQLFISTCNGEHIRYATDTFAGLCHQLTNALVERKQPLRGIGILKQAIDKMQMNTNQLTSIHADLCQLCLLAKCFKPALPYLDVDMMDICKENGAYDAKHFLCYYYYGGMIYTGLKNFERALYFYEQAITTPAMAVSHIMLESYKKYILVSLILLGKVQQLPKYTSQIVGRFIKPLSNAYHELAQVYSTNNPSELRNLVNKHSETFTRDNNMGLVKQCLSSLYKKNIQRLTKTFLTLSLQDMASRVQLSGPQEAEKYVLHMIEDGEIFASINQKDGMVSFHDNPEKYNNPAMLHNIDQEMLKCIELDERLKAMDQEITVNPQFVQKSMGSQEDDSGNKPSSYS
inactive: [1] 0.079 | [2] 0.031 | [3] 0.001 | [4] 0.059 | [6] -0.075 | [7] -0.165 | [8] -0.046 | [10] -0.124 | [12] 0.134 | [14] -0.005 | [16] 0.109 | [17] -0.055 | [19] -0.041 | [20] 0.059

CCDC57 (UniProt Q2TAC2)
inactive: [1] -0.033 | [2] 0.012 | [3] -0.043 | [4] -0.059 | [5] 0.036 | [7] -0.034 | [8] 0.018 | [12] 0.059 | [13] -0.055 | [14] 0.026 | [15] 0.04 | [16] 0.02 | [17] -0.15 | [19] 0.041 | [20] 0.007

CCDC82 (UniProt Q8N4S0)
inactive: [1] -0.062 | [3] -0.018 | [4] 0.143 | [5] -0.057 | [7] 0.001 | [8] 0 | [9] -0.069 | [11] 0 | [13] -0.065 | [14] 0.102 | [15] 0.03 | [16] -0.09 | [17] -0.069 | [18] -0.139 | [19] 0.021 | [20] -0.037
active: [2] -0.349

CCM2 isoform 2 (UniProt Q9BSQ5)
inactive: [1] -0.207 | [4] 0.102 | [5] -0.047 | [6] -0.017 | [7] -0.01 | [8] 0.032 | [9] -0.012 | [10] -0.233 | [11] -0.01 | [12] 0.056 | [13] -0.022 | [14] 0.073 | [15] -0.061 | [16] -0.107 | [17] 0.03 | [18] 0.087 | [19] 0.118 | [20] -0.033
active: [2] -0.412

CLASP2 (UniProt O75122)
UniProt O75122, sequence (O75122 whole entry, looked up): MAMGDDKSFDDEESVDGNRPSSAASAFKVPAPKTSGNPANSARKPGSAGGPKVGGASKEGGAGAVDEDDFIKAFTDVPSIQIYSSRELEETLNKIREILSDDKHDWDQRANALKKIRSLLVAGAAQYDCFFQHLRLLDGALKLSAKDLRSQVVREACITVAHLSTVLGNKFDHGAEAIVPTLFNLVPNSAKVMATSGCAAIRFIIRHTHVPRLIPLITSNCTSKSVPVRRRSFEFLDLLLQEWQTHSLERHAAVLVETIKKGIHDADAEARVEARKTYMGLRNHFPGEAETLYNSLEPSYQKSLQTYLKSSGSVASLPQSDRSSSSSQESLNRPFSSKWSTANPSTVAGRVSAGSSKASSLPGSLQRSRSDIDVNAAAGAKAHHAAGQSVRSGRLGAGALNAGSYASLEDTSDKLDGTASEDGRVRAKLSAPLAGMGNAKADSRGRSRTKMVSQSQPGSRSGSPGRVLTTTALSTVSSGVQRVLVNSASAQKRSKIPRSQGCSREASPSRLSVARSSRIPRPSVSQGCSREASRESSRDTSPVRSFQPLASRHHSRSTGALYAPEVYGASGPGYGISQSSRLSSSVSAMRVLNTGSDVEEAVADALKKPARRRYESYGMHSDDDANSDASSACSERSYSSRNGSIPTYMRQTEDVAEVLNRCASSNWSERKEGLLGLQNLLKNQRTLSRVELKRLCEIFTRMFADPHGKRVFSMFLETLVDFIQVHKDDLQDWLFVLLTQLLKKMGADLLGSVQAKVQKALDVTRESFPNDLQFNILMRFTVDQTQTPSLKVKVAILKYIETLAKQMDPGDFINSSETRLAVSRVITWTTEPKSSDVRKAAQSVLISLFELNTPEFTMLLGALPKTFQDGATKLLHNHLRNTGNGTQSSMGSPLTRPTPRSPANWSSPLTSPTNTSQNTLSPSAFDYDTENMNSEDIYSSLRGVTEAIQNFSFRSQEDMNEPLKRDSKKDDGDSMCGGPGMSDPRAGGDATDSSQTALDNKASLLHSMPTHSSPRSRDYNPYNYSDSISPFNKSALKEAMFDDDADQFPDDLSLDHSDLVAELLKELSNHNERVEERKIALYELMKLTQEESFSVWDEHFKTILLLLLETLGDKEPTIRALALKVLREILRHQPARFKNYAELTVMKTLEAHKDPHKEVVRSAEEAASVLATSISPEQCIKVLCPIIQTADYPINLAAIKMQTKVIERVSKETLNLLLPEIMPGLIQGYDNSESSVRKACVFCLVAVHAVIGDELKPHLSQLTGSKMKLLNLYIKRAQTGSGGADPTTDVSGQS
inactive: [1] -0.104 | [2] -0.123 | [3] 0.083 | [5] -0.038 | [8] 0.166 | [13] -0.069 | [15] 0 | [17] 0 | [19] 0.098

COMMD1 (UniProt Q8N668)
inactive: [1] -0.029 | [2] -0.041 | [3] 0.054 | [4] -0.071 | [5] -0.063 | [6] 0.157 | [7] 0.019 | [8] 0.016 | [10] 0.295 | [12] -0.038 | [14] -0.213 | [15] 0.119 | [16] -0.151 | [17] 0.15 | [19] -0.028 | [20] 0.092

CDK8 (UniProt P49336)
UniProt P49336, sequence (P49336 whole entry, looked up): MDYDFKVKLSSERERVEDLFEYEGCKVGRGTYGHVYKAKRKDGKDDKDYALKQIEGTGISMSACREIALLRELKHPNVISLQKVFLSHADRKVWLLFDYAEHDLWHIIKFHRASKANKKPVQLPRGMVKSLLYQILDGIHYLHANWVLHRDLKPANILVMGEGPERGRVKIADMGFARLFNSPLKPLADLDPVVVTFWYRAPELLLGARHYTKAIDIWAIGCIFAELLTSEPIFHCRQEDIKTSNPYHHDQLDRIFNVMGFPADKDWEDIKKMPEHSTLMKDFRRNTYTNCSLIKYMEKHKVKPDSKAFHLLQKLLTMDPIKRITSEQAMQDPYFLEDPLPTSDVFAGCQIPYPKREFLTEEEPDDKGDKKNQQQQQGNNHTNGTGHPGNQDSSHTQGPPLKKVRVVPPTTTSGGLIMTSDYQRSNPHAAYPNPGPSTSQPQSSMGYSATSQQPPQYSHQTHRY
active: [13] 0.66
inactive: [1] 0.096 | [2] -0.039 | [4] -0.098 | [5] 0.027 | [6] -0.236 | [7] -0.044 | [8] -0.02 | [9] -0.025 | [10] 0.356 | [11] -0.006 | [12] 0.074 | [14] -0.1 | [15] 0.053 | [16] -0.059 | [17] 0.192 | [18] 0.018 | [19] -0.002 | [20] 0.064

CASP9 (UniProt P55211)
inactive: [1] -0.083 | [3] 0.008 | [4] 0.054 | [6] 0.035 | [7] 0.048 | [9] 0.001 | [10] -0.188 | [11] -0.206 | [12] -0.25 | [13] -0.136 | [14] 0.098 | [16] -0.165 | [17] 0.161 | [18] -0.051 | [19] 0.012 | [20] -0.035
active: [2] -0.629

CORO2A (UniProt Q92828)
UniProt Q92828, sequence (Q92828 whole entry, looked up): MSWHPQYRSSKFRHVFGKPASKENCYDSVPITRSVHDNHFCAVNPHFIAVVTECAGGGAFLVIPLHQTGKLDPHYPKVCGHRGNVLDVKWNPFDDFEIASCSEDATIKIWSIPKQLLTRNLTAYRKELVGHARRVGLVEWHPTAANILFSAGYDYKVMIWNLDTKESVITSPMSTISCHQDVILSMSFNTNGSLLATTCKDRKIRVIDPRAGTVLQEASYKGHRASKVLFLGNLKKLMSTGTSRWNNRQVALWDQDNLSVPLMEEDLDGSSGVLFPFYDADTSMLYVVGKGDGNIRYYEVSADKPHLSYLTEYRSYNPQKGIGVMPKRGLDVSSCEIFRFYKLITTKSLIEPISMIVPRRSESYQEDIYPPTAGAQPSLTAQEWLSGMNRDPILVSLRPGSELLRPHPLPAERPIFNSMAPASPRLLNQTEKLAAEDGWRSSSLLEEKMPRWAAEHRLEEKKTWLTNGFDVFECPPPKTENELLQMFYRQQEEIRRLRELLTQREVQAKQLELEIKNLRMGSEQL
inactive: [1] 0.164 | [2] -0.075 | [3] 0.01 | [5] -0.016 | [6] 0 | [7] -0.038 | [8] 0.011 | [9] -0.022 | [10] -0.096 | [11] 0.016 | [12] 0.015 | [13] -0.021 | [14] -0.055 | [15] 0.053 | [16] -0.015 | [17] -0.266 | [18] -0.097 | [19] 0.21 | [20] -0.028

CAB39L (UniProt Q9H9S4)
UniProt Q9H9S4, sequence (Q9H9S4 whole entry, looked up): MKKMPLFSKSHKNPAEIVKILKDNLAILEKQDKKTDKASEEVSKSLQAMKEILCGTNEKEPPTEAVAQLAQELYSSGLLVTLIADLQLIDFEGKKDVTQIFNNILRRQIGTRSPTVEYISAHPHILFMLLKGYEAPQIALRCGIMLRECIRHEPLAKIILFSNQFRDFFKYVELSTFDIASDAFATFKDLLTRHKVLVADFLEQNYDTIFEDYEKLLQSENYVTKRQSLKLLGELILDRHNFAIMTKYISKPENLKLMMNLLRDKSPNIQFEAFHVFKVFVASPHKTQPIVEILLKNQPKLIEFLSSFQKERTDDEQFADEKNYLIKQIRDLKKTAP
inactive: [1] -0.134 | [2] -0.054 | [4] 0.018 | [5] 0.008 | [6] 0.161 | [7] -0.169 | [8] 0.107 | [9] -0.047 | [10] 0.072 | [11] 0.043 | [12] -0.213 | [14] 0.056 | [15] 0.049 | [16] -0.09 | [17] 0.003 | [18] 0.015 | [19] -0.144 | [20] 0.043
